Where “and” joins values, the source holds several entries; their conditions need not be identical. Equal entries are not always repeated. Inconclusive results are not listed. A number with no mark means an inactive call. Calls of active or inactive are those of the source. The call rests on the fitted dose curve; in most records, active means well fitted curve in the direction sought with a large enough effect; inconclusive means small, poorly fitted or top-dose-only effect, or another doubt; inactive means no such curve, though single readings can be large or run the other way. Where a SMILES comes first, the peptide text is derived from it. Bridges are numbered along the chain shown (N, C = ends). [ ]: non-standard residue; d: D form. Orn = NCCC[C@H](N)C(=O)O; Mpa = O=C(O)CCS
On the % scale 0 is the no-effect control and ±100 the full control effect; potency means the concentration at half of the fitted maximal effect.

The assay is described as follows: qHTS Assay for Identifying Gametocytocidal Compounds (AID 743244).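 On max response: actives lower the fluorescent signal which means gametocytes are killed.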 Conditions: P. falciparum 3D7 stage III-V gametocytes, alamarBlue, 72 h; max response: hits give low values. The method, boiled down:
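Using 20,000 stage III–V 3D7 gametocytes per well, compounds were incubated 72 h under 37 °C/5% CO2. Viability was then assessed by 24 h alamarBlue reduction, measured fluorometrically at 525/598 nm.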
(Quantitative high-throughput screening tests each substance at several concentrations.)
Consider `CCC(c1ccccc1)c1noc(CCN(CC)CC)n1` (centres undefined), for which the max response was 15%.
As for `CCCCCC(O)/C=C/C=O` (centres undefined), the max response is -0.932%.
Consider `CO[C@H]1[C@@H](O)[C@H](N)[C@@H](O[C@H]2O[C@H]([C@H](C)N)CC[C@H]2N)[C@H](O)[C@@H]1N(C)C(=O)CN`, for which the max response is 15.1%.
As to `CC(=O)OCC(=O)[C@@]1(O)[C@H](C)C[C@H]2[C@@H]3C[C@H](F)C4=CC(=O)C=C[C@]4(C)[C@H]3[C@@H](O)C[C@@]21C`, the max response is -15.2%.
Still for that read-out and setting: under `CC(=O)[C@@]1(O)CC[C@H]2[C@@H]3C=C(Cl)C4=CC(=O)CC[C@]4(C)[C@H]3CC[C@@]21C` stands -4.61%; under `O.O=C([O-])CC([S-])C(=O)[O-].[Au+].[Na+].[Na+]` (centres undefined), -19.1%; under `CCCCCCCCCCCCCCCC(=O)OC[C@H](O)[C@H]1OC(=O)C(O)=C1O`, 0.191%.
In the case of `C=CCNC1=C2C[C@@H](C)C[C@H](OC)[C@H](O)[C@@H](C)/C=C(\C)[C@H](OC(N)=O)[C@@H](OC)/C=C\C=C(/C)C(=O)NC(=CC1=O)C2=O`, the Potency is 2820 nM (active).
Regarding `NCCC[C@H](N)C(=O)O`, the max response is -1.29%.
Regarding `O=C1C(c2[nH]c3ccc(S(=O)(=O)O)cc3c2O)=Nc2ccc(S(=O)(=O)O)cc21`, the max response is -2.9% and 36.3% and 37.5%.
As for `O=C(O)c1cc2ccccc2c(Cc2c(O)c(C(=O)O)cc3ccccc23)c1O`, the max response is 60.7%.
Turning to `O=P(O)(O)OC(Cn1cncn1)(Cn1cncn1)c1ccc(F)cc1F`, the max response is 1.82%.
The same measure, in the same setting: under `COc1cc(C[C@@H]2NCCc3cc(O)c(O)cc32)cc(OC)c1OC` stands -17.1%; under `CCOC(=O)COc1ccc2c(=O)cc(-c3ccccc3)oc2c1`, 51.1% and 12.3%; under `CCCC(CCC)C(N)=O`, -4.93%.
`CCOc1ccc(C[C@H]2NC(=O)CCSSC[C@@H](C(=O)N3CCC[C@H]3C(=O)N[C@@H](CCCN)C(=O)NCC(N)=O)NC(=O)[C@H](CC(N)=O)NC(=O)[C@H]([C@@H](C)O)NC(=O)[C@H]([C@@H](C)CC)NC2=O)cc1` ([Mpa][dY](Et)ITNCP[Orn]G-NH2; disulfide 1-6): the max response was 12.3%.
Same read-out and setting: under `CCOC(=O)Nc1ccc2c(c1)N(C(=O)CN(C)C)c1ccccc1CC2` stands 6.79%; under `CC(=O)OC[C@H]1O[C@@H](O[C@H]2[C@H](O)[C@@H](OC(=O)c3ccccc3C(=O)O)[C@H](O)O[C@@H]2COC(C)=O)[C@H](O)[C@@H](OC(=O)c2ccccc2C(=O)O)[C@@H]1O`, -3.61%; under `CCOc1ccc(N=C(C)Nc2ccc(OCC)cc2)cc1`, -5.06%.
The same measure, in the same setting: under `CCCCCCCCCCCCCCCC(=O)O[C@@H]1CC(C)=C(/C=C/C(C)=C/C=C/C(C)=C/C=C/C=C(C)/C=C/C=C(C)/C=C/C2=C(C)C[C@@H](OC(=O)CCCCCCCCCCCCCCC)CC2(C)C)C(C)(C)C1` stands 1.34%; under `Cc1c(N)nc(C(CC(N)=O)NCC(N)C(N)=O)nc1C(=O)NC(C(=O)NC(C)C(O)C(C)C(=O)NC(C(=O)NCCc1nc(-c2nc(C(=O)NCCCN[C@@H](C)c3ccccc3)cs2)cs1)C(C)O)C(O[C@@H]1O[C@@H](CO)[C@@H](O)[C@H](O)[C@@H]1O[C@H]1O[C@H](CO)[C@@H](O)[C@H](OC(N)=O)[C@@H]1O)c1cnc[nH]1` (some centres undefined), 6.97%; under `CCCCc1cc2c(=O)c(C(=O)OC)c[nH]c2cc1OCc1ccccc1`, 5.7%.
Same read-out and setting: under `CCC(=O)OCC(=O)[C@@]1(OC(=O)CC)[C@@H](C)C[C@H]2[C@@H]3CCC4=CC(=O)C=C[C@]4(C)[C@@]3(Cl)[C@@H](O)C[C@@]21C` stands 0.406%.
Consider `NCCCNCCCCNC(=O)C(O)NC(=O)CCCCCCN=C(N)N` (centres undefined), for which the max response is -11.8%.
On the same count and under the same terms, under `CS(=O)(=O)NC(=O)CCC/C=C\C[C@H]1C(=O)C[C@@H](O)[C@@H]1/C=C/[C@H](O)COc1ccccc1` stands -11.4%.
Consider `O=C1O[C@H]2[C@H](O)[C@@H]1OC(O)[C@H]2O` (some centres undefined), for which the max response was -4.25%.
For `CC(C(=O)O)c1ccc(C2CCCCC2)c2ccccc12` (centres undefined), the max response is 16%.
In the case of `Cc1cc(-n2c(=O)[nH]c(=O)n(C)c2=O)ccc1Oc1ccc(S(=O)(=O)C(F)(F)F)cc1`, the max response is -1.23%.
Still for that read-out and setting: under `CC(C)(S)C(=O)N[C@@H](CS)C(=O)O` stands -15.4% and 8.89%; under `O=P(O)(O)C(Sc1ccc(Cl)cc1)P(=O)(O)O`, 17.7%; under `CCC(C)(C)OC(=O)N[C@@H](Cc1c[nH]c2ccccc12)C(=O)N[C@@H](CCSC)C(=O)N[C@@H](CC(=O)O)C(=O)N[C@@H](Cc1ccccc1)C(N)=O`, -0.189%.
The same measure, in the same setting: under `CC(=O)O[C@H]1CC[C@@]2(C)C(=CC[C@H]3[C@@H]4CC[C@H](C(C)=O)[C@@]4(C)CC[C@@H]32)C1` stands 3.94%; under `CCN(CC)c1ccc(N=Nc2ccc(S(=O)(=O)N(C)C)cc2)c(S(=O)(=O)NCC[n+]2ccccc2)c1`, 1.66%.
Same read-out and setting: under `NCCCC[C@H](NC(=O)[C@@H]1CCCN1C(=O)[C@@H]1CSSC[C@H](N)C(=O)N[C@@H](Cc2ccc(O)cc2)C(=O)N[C@@H](Cc2ccccc2)C(=O)N[C@@H](CCC(N)=O)C(=O)N[C@@H](CC(N)=O)C(=O)N1)C(=O)NCC(N)=O` stands -14.9% and -14.7%; under `COc1cc2[nH]c(C)c(CCN3CCN(c4ccccc4)CC3)c2cc1OC`, 16.1%; under `CCCC(=O)O[C@]1(C(=O)COC(=O)CC)[C@@H](C)C[C@H]2[C@@H]3CCC4=CC(=O)C=C[C@]4(C)[C@@]3(F)[C@@H](O)C[C@@]21C`, -15.1%.
For `NNc1nnc(Cc2ccncc2)c2ccccc12`, the max response was 1.86%.
`CCCCCCCCCCCCCCCC(=O)OC/C=C(C)/C=C/C=C(C)/C=C/C1=C(C)CCCC1(C)C`: the max response was -4.83%.
As to `CCN1CCCC1CNC(=O)c1cc(S(=O)(=O)CC)ccc1OC` (centres undefined), the max response is -5.69% and 12.8%.

These data come from PubChem BioAssay (NCATS).
